Assay [1] is described as follows: ATG_NFI_CIS: Attagene CIS-FACTORIAL HepG2 Assay for human Nuclear Factor I (NFI) (AID 2282989). As to conditions: HepG2 cis-regulatory reporter, NFI response element transcription; actives raise or lower the signal. The gist of the method:
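Reporter transcripts were measured by RT-PCR with fluorescent primer extension and capillary electrophoresis 24 h post-treatment. HepG2 cells carried transiently transfected cis-regulated reporter constructs reporting endogenous factor activity; gain or loss fitted against DMSO baseline.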

The target of assay [2] is Myc proto-oncogene protein (Homo sapiens) (UniProt P01106). Put plainly: ATG_Myc_CIS: Attagene CIS-FACTORIAL HepG2 Assay for human Myelocytomatosis (Myc) Proto-Oncogene Transcription Factor (AID 2282990). As to conditions: HepG2, Attagene cis-reporter transcription factor activity; actives raise or lower the signal. The gist of the method: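 DMSO-normalised, bidirectionally fitted reporter mRNA signal. HepG2 cells transfected with cis reporter constructs, treated 24 h; transcripts detected by RT-PCR, 6-FAM primer extension and CE.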

The nature of assay [3]: ATG_NRF2_ARE_CIS: Attagene CIS-FACTORIAL HepG2 Assay for human Nuclear Factor Erythroid 2 Related Factor 2 (NFR2) response to Antioxidant Response Elements (ARE) (AID 2282992).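 For AC50: reporter mRNA level measured by RT-PCR and capillary electrophoresis fluorescence.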 As to conditions: HepG2 Attagene ARE/NRF2 reporter, transcription factor activity; actives raise or lower the signal. Summed up:
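Fluorescence intensity of reporter-specific cDNA fragments, separated by capillary electrophoresis, reflects mRNA induction in transfected HepG2 cells at 24 h. Activity is fitted bidirectionally, DMSO serving as baseline.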

A short description of assay [4]: ATG_Oct_MLP_CIS: Attagene CIS-FACTORIAL HepG2 Assay for human Octamer-Binding Transcription Factor (Oct) (AID 2282993). As to conditions: HepG2 Attagene cis-factorial Oct reporter, mRNA; actives raise or lower the signal. The gist of the method:
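Readout is reporter transcript level from RT-PCR with fluorescent primer extension and capillary electrophoresis, fitted in both directions against DMSO. Transfected HepG2 reporter units report endogenous factor activity after 24 h dosing.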

In assay [5] the target is Cellular tumor antigen p53 (Homo sapiens) (UniProt P04637). Put plainly: ATG_p53_CIS: Attagene CIS-FACTORIAL HepG2 Assay for human p53 Transcription Factor (AID 2282994). As to conditions: HepG2 p53 cis-element reporter, Attagene mRNA; actives raise or lower the signal. The gist of the method:
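Transiently transfected HepG2 (multiple cis reporter transcription units); exposure 24 h; reporter RNA via RT-PCR, 6-FAM extension, 2 h HpaI digest at 37 C, CE detection; DMSO baseline.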

The nature of assay [6]: BSK_3C_TissueFactor: BioMAP Diversity Plus: 3C Assay for Tissue Factor Biomarker Activity (AID 2282997). As to conditions: BioMAP 3C HUVEC, tissue factor biomarker readout; actives raise or lower the signal. Summed up:
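Readout: Tissue Factor ELISA. Cells: human primary umbilical vein endothelium. Time: 24 h after dosing. Analysis: bidirectional fit, DMSO baseline.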

Assay [7] can be described thus: BSK_3C_uPAR: BioMAP Diversity Plus: 3C Assay for Urokinase-type plasminogen activator receptor (uPAR) Biomarker Activity (AID 2282998). As to conditions: BioMAP 3C HUVEC, uPAR biomarker ELISA; actives raise or lower the signal. The gist of the method:
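Cell-surface uPAR on HUVEC (3C system) read by ELISA at 24 h post-treatment, with DMSO as baseline and fitting in both directions. Parallel cultures stained with SRB to flag overt cytotoxicity.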
(In general: In an ELISA, binding on a coated surface is turned into a signal by an enzyme label.)

Assay [8] can be described thus: BSK_3C_VCAM1: BioMAP Diversity Plus: 3C Assay for Vascular cell adhesion molecule 1 (VCAM1) Biomarker Activity (AID 2282999). As to conditions: BioMAP 3C HUVEC, VCAM1 ELISA, cytokine-stimulated; actives raise or lower the signal. Summed up:
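Vascular primary endothelium (human umbilical vein) was exposed to chemicals and assayed 24 h later. VCAM-1 levels came from ELISA, with DMSO serving as baseline for bidirectional fitting.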

A short description of assay [9]: ATG_NF_kB_CIS: Attagene CIS-FACTORIAL HepG2 Assay for human Nuclear Factor Kappa B (NF-kB) (AID 2282991). As to conditions: HepG2 Attagene cis-factorial NF-kB reporter mRNA; actives raise or lower the signal. The gist of the method:
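Transient MRTU transfection of human HepG2 liver cells → 24 h chemical exposure → total RNA, oligo(dT) RT → PCR, 6-FAM primer extension, HpaI digest 2 h 37 C → CE fragment analysis. Bidirectional fitting, DMSO negative control.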

Assay [10] is described as follows: BSK_4H_Eotaxin3: BioMAP Diversity Plus: 4H Assay for Eotaxin 3 Biomarker Activity (AID 2283000).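 For outcome: CCL26 protein level quantified by ELISA in parallel with SRB cytotoxicity check.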 As to conditions: primary human endothelial cells (HUVEC); actives raise or lower the signal. The gist of the method:
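HUVEC, 24 h post-dose, ELISA for Eotaxin-3/CCL26. Gain or loss of signal fitted bidirectionally vs DMSO baseline.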

Values joined by “and” are separate entries in the source; they are usually repeats but may differ in a detail not shown here. Equal entries are not always repeated. Some compounds were tested as several samples or in several runs, with calls that do not always agree. Active and inactive are the calls of the source. Rule for the calls: active = hit-call score of the fitted dose curve at least 0.9, where 1 is the maximum; inactive = score below 0.9.

Chain of Myc proto-oncogene protein (Homo sapiens) (P01106 whole entry, looked up): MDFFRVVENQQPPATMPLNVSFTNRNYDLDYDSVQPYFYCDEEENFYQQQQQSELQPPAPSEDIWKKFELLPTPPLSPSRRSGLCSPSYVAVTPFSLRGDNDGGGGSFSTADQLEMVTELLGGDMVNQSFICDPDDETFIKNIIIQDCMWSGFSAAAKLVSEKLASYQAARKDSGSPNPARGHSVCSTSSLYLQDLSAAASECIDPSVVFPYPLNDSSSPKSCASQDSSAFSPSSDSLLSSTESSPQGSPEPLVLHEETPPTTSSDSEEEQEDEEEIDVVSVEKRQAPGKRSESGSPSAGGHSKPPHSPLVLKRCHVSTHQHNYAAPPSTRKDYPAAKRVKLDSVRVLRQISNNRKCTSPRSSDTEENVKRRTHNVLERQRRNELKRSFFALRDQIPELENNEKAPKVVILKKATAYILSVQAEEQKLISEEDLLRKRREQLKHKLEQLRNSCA
Chain of Cellular tumor antigen p53 (Homo sapiens) (P04637 whole entry, looked up): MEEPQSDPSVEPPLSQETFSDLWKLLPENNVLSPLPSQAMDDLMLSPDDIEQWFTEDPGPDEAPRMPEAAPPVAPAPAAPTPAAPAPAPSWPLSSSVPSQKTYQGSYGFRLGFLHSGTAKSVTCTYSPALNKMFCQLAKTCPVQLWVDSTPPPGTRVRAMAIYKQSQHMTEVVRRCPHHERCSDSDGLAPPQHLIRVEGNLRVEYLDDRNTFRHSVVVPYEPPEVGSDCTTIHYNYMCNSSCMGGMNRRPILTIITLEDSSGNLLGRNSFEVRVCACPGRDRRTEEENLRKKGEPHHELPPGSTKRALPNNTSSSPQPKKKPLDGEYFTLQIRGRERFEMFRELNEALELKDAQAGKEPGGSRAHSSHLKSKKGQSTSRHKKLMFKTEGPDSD

For `CN(C)c1ccc(C(=C2C=CC(=[N+](C)C)C=C2)c2ccc(N(C)C)cc2)cc1`, the compound was called inactive in assay [1], in [2] and in assay [4]. Also, the AC50 in assay [3] was 2.43 µM (active); in [5], 1.08 µM (active); in [6], 5.5 µM (active); in assay [7], 0.778 µM (active); in assay [8], 5.56 µM (active).
As for `CC1=CC(=O)/C(=C(/C)O)C(=O)O1`, the outcome in assay [1], in [2], in assay [3], in [4], in assay [5] and in [6] was inactive. Further, the result in assay [7] and in [8] was inactive.
In the case of `c1ccc(C[n+]2cccc3ccccc32)cc1`, the outcome in assay [1], in assay [2], in [9], in assay [4], in [5] and in assay [6] was inactive. Moreover, the outcome in [8] was inactive. The half-maximal activity concentration (AC50) in assay [3] is 67.9 µM (active).
`Cc1ccc2oc(CN(Cc3ccccc3)C(=O)Nc3c(F)cc(F)cc3F)c(-c3ccc(Cl)cc3)c2c1`: the compound was called inactive in assay [1], in assay [2], in assay [9], in assay [3], in assay [4] and in assay [5]. The outcome in [6] and in assay [8] was inactive.
As to `CC(C)(C)c1cc(/C=C2\SC(N)=NC2=O)cc(C(C)(C)C)c1O`, the half-maximal activity concentration (AC50) in assay [1] is 18.4 µM (active); in [3] it was 11.6 µM (active); in [4], 16.2 µM (active); in [5], 11 µM (active); in assay [6], 14.8 µM (active); in assay [8] it was 29.4 µM (active). The AC50 in [10] was 30.4 µM (active). The compound was classed as inactive in assay [2] and in [9].
As for `C[C@]12CC[C@@H]3c4ccc(O)cc4CC[C@H]3[C@@H]1CC[C@H]2O`, the call in [1], in [2], in assay [3], in [4], in assay [5] and in assay [8] was inactive. In addition, the AC50 is 27.2 µM (active) in [4]; 27.7 µM (active) and 10.4 µM (active) and 9.47 µM (active) in [5]; 18.1 µM (active) in assay [6].
For `CCCCCCCCOc1ccc(C(=O)c2ccccc2)c(O)c1`, the result in assay [1], in [2], in assay [9], in assay [3], in [4] and in assay [5] was inactive. Further, the result in [8] and in [10] was inactive. Besides, the AC50 in [6] is 13.2 µM (active).
With `CC(C)(O)c1ccc(CNC(=O)c2cccnc2Oc2ccc3nonc3c2)cc1`, the compound was called inactive in assay [1], in assay [2], in assay [9], in assay [3], in assay [4] and in assay [5]. The outcome in assay [6], in assay [8] and in assay [10] was inactive.
On to `O=C(O)c1ccccc1C(=O)OCc1ccccc1`, for which the compound was classed as inactive in assay [1], in assay [2], in assay [9], in [3], in [4] and in assay [5]. Besides, the result in [6], in [8] and in assay [10] was inactive.
For `O=C(OCCCCCCOC(=O)c1ccccc1)c1ccccc1`, the result in assay [1], in assay [2], in [9], in [3], in assay [4] and in assay [5] was inactive. In addition, the result in assay [6], in assay [8] and in assay [10] was inactive.
For the compound `CCCCCCCCCCCCO`, the compound was classed as inactive in [1], in assay [2], in [3], in [4] and in assay [5]. Further, the AC50 in assay [6] was 36.3 µM (active); in [8], 38.7 µM (active); in assay [10], 31.1 µM (active).
Turning to `CN1C(=O)CC[C@H]1c1cccnc1`, the call in assay [1], in assay [2], in assay [9], in [3], in assay [4] and in [5] was inactive. Further, the result in [6], in assay [8] and in assay [10] was inactive.
As to `O=C1O[C@H]([C@@H](O)CO)C(O)=C1O`, the result in assay [1], in [2], in [3], in [4], in assay [5] and in assay [6] was inactive. Also, the result in [7] and in [8] was inactive.
`Cc1c2ccccc2c(C)c2c1ccc1ccccc12`: the outcome in [1], in assay [9], in assay [4], in [5] and in assay [6] was inactive. In addition, the AC50 in [2] is 64.1 µM (active); in assay [3], 12.4 µM (active); in [8], 20 µM (active); in assay [10] it was 28.6 µM (active).
Turning to `O=C(O)c1ccccc1-n1cc(C(=O)O)c(=O)c2cc(Nc3c(F)cc(F)cc3Cl)c(Cl)cc21`, the call in [1], in [2], in assay [9], in assay [3], in assay [4] and in [5] was inactive. Further, the outcome in assay [6], in [8] and in assay [10] was inactive.
With `CN(C[C@@H](CC[N+]12CCC(C3CCCCC3)(CC1)CC2)c1ccc(Cl)c(Cl)c1)C(=O)c1cc(C(F)(F)F)cc(C(F)(F)F)c1`, the call in assay [1], in [2], in assay [9], in assay [3], in [4] and in assay [5] was inactive. Moreover, the AC50 is 23.5 µM (active) in assay [6], 31.9 µM (active) in assay [8] and 30.4 µM (active) in [10].
For the compound `Clc1cc(Cl)c2c(c1)N=C1CCCCCN1C2`, the call in [1], in [2], in assay [4], in assay [6] and in [8] was inactive. For the same compound, the values for the AC50 in [9], in assay [3] and in assay [5] were 72.4 µM (active), 20.8 µM (active) and 50 µM (active), respectively.
For `Oc1ccccc1`, the outcome in [1], in assay [2], in assay [3], in assay [4], in assay [5] and in assay [6] was inactive. The outcome in assay [7] and in assay [8] was inactive.
On to `CO[C@H]1/C=C/O[C@@]2(C)Oc3c(C)c(O)c4c(O)c(c(/C=N/N5CCN(C)CC5)c(O)c4c3C2=O)NC(=O)/C(C)=C\C=C\[C@H](C)[C@H](O)[C@@H](C)[C@@H](O)[C@@H](C)[C@H](OC(C)=O)[C@@H]1C`, for which the compound was classed as inactive in [1], in assay [2], in assay [9], in assay [4], in assay [5] and in [6]. The outcome in assay [8] was inactive. For the same compound, the concentration at half-maximal activity (AC50) in [3] was 4.16 µM (active) and 15.6 µM (active).
Consider `CCCCCCCCN(C)CCCCCCCC`, for which the outcome in assay [1], in assay [2], in assay [9], in [3], in assay [4] and in assay [5] was inactive. Besides, the outcome in [6], in assay [8] and in [10] was inactive.

Usually AC50 stands for the concentration at which the activity in the assay is half-maximal.

(Values after PubChem BioAssay (EPA / NIEHS).)
